Assay results published in PubChem BioAssay (NCATS).
The source made the active and inactive calls. Calls follow the shape of the dose curve; as a rule, active = well fitted curve in the direction sought with a large enough effect; inconclusive = small, poorly fitted or top-dose-only effect, or another doubt; inactive = no such curve, though single readings can be large or run the other way.

molecular target: Alpha-galactosidase (Coffea arabica) (UniProt Q42656); assay: Counterscreen for Glucocerebrosidase Inhibitors: qHTS Assay for Coffee Bean alpha-Galactosidase at pH 4.5 (AID 957); conditions: purified coffee bean alpha-galactosidase, fluorogenic substrate; series mostly up to 76.9 µM; activity change, negative = inhibition: at the top concentration;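 also: plate controls were enzyme alone for no effect and no enzyme for full effect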
Sequence (Q42656 whole entry, looked up): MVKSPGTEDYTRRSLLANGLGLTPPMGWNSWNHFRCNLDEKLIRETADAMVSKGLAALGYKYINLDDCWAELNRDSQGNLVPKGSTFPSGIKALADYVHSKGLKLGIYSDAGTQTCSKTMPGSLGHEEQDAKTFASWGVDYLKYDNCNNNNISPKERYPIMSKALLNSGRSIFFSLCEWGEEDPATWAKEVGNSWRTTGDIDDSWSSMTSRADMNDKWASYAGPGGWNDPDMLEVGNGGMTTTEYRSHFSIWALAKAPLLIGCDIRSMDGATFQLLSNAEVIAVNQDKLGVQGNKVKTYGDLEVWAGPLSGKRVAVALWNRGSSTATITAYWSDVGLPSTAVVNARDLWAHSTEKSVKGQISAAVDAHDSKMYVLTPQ
Method in brief: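 Fluorogenic read-out: 4-methylumbelliferone at Ex 365/Em 440 nm after NaOH/glycine stop (pH 10). Enzyme 2 nM, 4-MU-alpha-galactoside 80 uM, citrate buffer pH 4.5, 20 min RT; normalized to no-enzyme and enzyme controls.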

Structure (SMILES)	activity change, negative = inhibition
CCCC(CCC)C(=O)O	-2.63% (inactive)
Nc1nc2c(ncn2COC(CO)CO)c(=O)[nH]1	-0.0541% (inactive)
CC[N+](CC)(CC)CC	-1.09% (inactive)
CNCCCN1c2ccccc2CCc2ccccc21	0.581% (inactive)
CN(C)CCC=C1c2ccccc2C=Cc2ccccc21	-7.71% (inactive)
Cc1ccccc1N1C(=O)c2cc(S(N)(=O)=O)c(Cl)cc2NC1C (stereo unspecified)	1.98% (inactive)
Fc1ccc([C@@H]2CCNC[C@H]2COc2ccc3c(c2)OCO3)cc1	-0.611% (inactive)
CC/C(=C(\c1ccccc1)c1ccc(OCCN(C)C)cc1)c1ccccc1	-6.22% (inactive)
CC1=C(/C=C/C(C)=C/C=C/C(C)=C/C(=O)Nc2ccc(O)cc2)C(C)(C)CCC1	-4.49% (inactive)
CN(C)CCCN1c2ccccc2CCc2ccc(Cl)cc21	-5.04% (inactive)
CC(C)C(=O)Nc1ccc([N+](=O)[O-])c(C(F)(F)F)c1	-2% (inactive)
